For 23 compounds, inhibition % (higher = more inhibition) results are on record in PubChem BioAssay AID651551 (Sanford-Burnham Center for Chemical Genomics, 2012).

This experiment deals with PEG-3 (UniProt Q6IN02). The experiment can be described thus: GAPDH versus PEG-3 reporter suppression – cell-based, luminescence, counter-screen for PEG-3 promoter inhibitor project, SAR follow-up (AID 651551). The note with it: HeLa PEG-Prom / GAPDH luciferase reporter, 6 or 24 h, run 3, 24 h; at 99 µM (top of the series). In general terms: Counterscreens check selectivity or assay interference.

Molecules are shown by their SMILES.

`Cc1cc(NC(=O)c2ccccc2)n(-c2nc3ccccc3n2C)n1`: the inhibition % (higher = more inhibition) was found to be 3.97%.

Take `Cc1nc(NC(=O)c2ccccc2)sc1-c1csc(Nc2ccccc2Cl)n1`: the inhibition % (higher = more inhibition) is -104%.

Regarding `COc1ccc(-n2nc(C(=O)NCC(=O)Nc3cccc(OC)c3)c3ccccc3c2=O)cc1`, the inhibition % (higher = more inhibition) is 8.99%.

`O=C(Nc1nc2ccccc2s1)c1nn(-c2ccccc2)c(=O)c2ccccc12`: the inhibition % (higher = more inhibition) is -21.2%.

Take `O=C(Nc1nccs1)c1nn(-c2ccccc2)c(=O)c2ccccc12`: the inhibition % (higher = more inhibition) was found to be 29.1%.

With `COc1ccc(-n2nc(C(=O)NCC(=O)Nc3ccc(OC)c(OC)c3)c3ccccc3c2=O)cc1`, the inhibition % (higher = more inhibition) was 34.1%.

With `CCCn1nc(C(=O)Nc2nc(-c3ccccn3)cs2)c2ccccc2c1=O`, the inhibition % (higher = more inhibition) is 40.8%.

Take `Cc1nc(NC(=O)c2ccccc2)sc1-c1csc(Nc2ccccc2)n1`: the inhibition % (higher = more inhibition) came out at 76.8%.

Regarding `CCCn1nc(C(=O)Nc2nc(-c3ccncc3)cs2)c2ccccc2c1=O`, the inhibition % (higher = more inhibition) is 44.6%.

Regarding `COc1ccc(-n2nc(C(=O)NCC(=O)Nc3cc(OC)c(OC)c(OC)c3)c3ccccc3c2=O)cc1OC`, the inhibition % (higher = more inhibition) was 34.1%.

As for `CCn1cc(C(=O)NCc2ccco2)c(=O)c2cc(S(=O)(=O)N3CCCC3)ccc21`, the inhibition % (higher = more inhibition) turned out to be 46.7%.

Turning to `Cc1ccc(Cl)cc1Nc1nc(-c2sc(NC(=O)c3ccco3)nc2C)cs1`, the inhibition % (higher = more inhibition) was -26.2%.

As to `Cc1cc(NC(=O)c2cccc(C)c2C)n(-c2nc3ccccc3[nH]2)n1`, the inhibition % (higher = more inhibition) amounted to 3.97%.

For `Cc1cc(NC(=O)c2ccccc2C)n(-c2nc3ccccc3[nH]2)n1`, the inhibition % (higher = more inhibition) worked out at 38%.

`Cc1nc(NC(=O)c2ccccc2)sc1-c1csc(Nc2cccc(Cl)c2C)n1`: the inhibition % (higher = more inhibition) was -61.4%.

Turning to `CCCn1nc(C(=O)Nc2nc3ccccc3s2)c2ccccc2c1=O`, the inhibition % (higher = more inhibition) is 16.5%.

In the case of `O=C(Nc1nc(-c2ccccc2)cs1)c1nn(-c2ccccc2)c(=O)c2ccccc12`, the inhibition % (higher = more inhibition) came out at 11.5%.

`Cc1cc(NC(=O)c2ccccc2C(F)(F)F)n(-c2nc3ccccc3[nH]2)n1`: the inhibition % (higher = more inhibition) came to 94.1%.

Consider `COCCCNC(=O)c1ccc(Cn2c(=O)c3ccccc3n(Cc3ccccc3C#N)c2=O)cc1`, for which the inhibition % (higher = more inhibition) stood at 73.4%.

Take `COc1ccccc1Nc1nc(-c2sc(NC(=O)c3ccco3)nc2C)cs1`: the inhibition % (higher = more inhibition) turned out to be 21.6%.

On to `COc1ccc(Cl)cc1Nc1nc(-c2sc(NC(=O)c3ccccc3)nc2C)cs1`, for which the inhibition % (higher = more inhibition) turned out to be 60.5%.

For `Cc1cc(NC(=O)c2ccccc2)n(-c2nc3ccccc3[nH]2)n1`, the inhibition % (higher = more inhibition) was 79.1%.

With `CCn1nc(C(=O)Nc2nc(-c3ccccn3)cs2)c2ccccc2c1=O`, the inhibition % (higher = more inhibition) was found to be 39.1%.
